Assay results taken from PubChem BioAssay (NCATS).
Results filed as inconclusive are left out. Where a call stands in place of a potency, no number is given. Unmarked numbers belong to inactive results. Activity calls are given as the source filed them. Calls follow the shape of the dose curve; as a rule, active = well fitted cell-killing curve with a large enough effect; inconclusive = small, poorly fitted or top-dose-only effect, or effect the other way; inactive = no such curve, though single readings can be large or run the other way.

Columns and labels:
[1] = Quantitative High-Throughput drug screen in 47 multiple myeloma cell lines against the NCATS MIPE library collection: MM1R_ATCC cell viability assay (AID 1918981); also: nearly all actives have a fitted effect of over 35% in size
Method in brief: (§1)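 Plated at 500 cells per well, myeloma lines received MIPE 4.0 compounds by pin tool. Following 48 h culture at 37 °C, CellTiter-Glo luminescence gave viability relative to DMSO and media-only controls.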

[2] = Quantitative High-Throughput drug screen in 47 multiple myeloma cell lines against the NCATS MIPE library collection: KMS34_JCRB cell viability assay (AID 1918985); also: nearly all actives have a fitted effect of over 40% in size
Method in brief: as §1

[3] = Quantitative High-Throughput drug screen in 47 multiple myeloma cell lines against the NCATS MIPE library collection: OCIMY5_PLB cell viability assay (AID 1918988); also: nearly all actives have a fitted effect of over 65% in size
Method in brief: as §1

[4] = Quantitative High-Throughput drug screen in 47 multiple myeloma cell lines against the NCATS MIPE library collection: SKMM1_PLB cell viability assay (AID 1919863); details: SKMM1 myeloma viability, CellTiter-Glo ATP, 48 h; viability: stronger effect = lower value; also: nearly all actives have a fitted effect of over 35% in size; as to viability: series mostly up to about 46 µM
Method in brief: as §1

[5] = Quantitative High-Throughput drug screen in 47 multiple myeloma cell lines against the NCATS MIPE library collection: XG1_PLB cell viability assay (AID 1919866); also: nearly all actives have a fitted effect of over 35% in size
Method in brief: as §1

[6] = Quantitative High-Throughput drug screen in 47 multiple myeloma cell lines against the NCATS MIPE library collection: UTMC2_PLB cell viability assay (AID 1919868); also: nearly all actives have a fitted effect of over 55% in size
Method in brief: as §1

[7] = Quantitative High-Throughput drug screen in 47 multiple myeloma cell lines against the NCATS MIPE library collection: PE2_PLB cell viability assay (AID 1919869); also: nearly all actives have a fitted effect of over 35% in size
Method in brief: as §1

[8] = Quantitative High-Throughput drug screen in 47 multiple myeloma cell lines against the NCATS MIPE library collection: OPM2_DSMZ cell viability assay (AID 1919872); also: nearly all actives have a fitted effect of over 30% in size
Method in brief: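 Approved and investigational drugs from MIPE 4.0 were added by pin tool to 500 cells per well. After 48 hours at 37C, ATP-based CellTiter-Glo luminescence indicated remaining viability.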

[9] = Quantitative High-Throughput drug screen in 47 multiple myeloma cell lines against the NCATS MIPE library collection: LP1_DSMZ cell viability assay (AID 1918982); also: nearly all actives have a fitted effect of over 35% in size
Method in brief: as §1

[10] = Quantitative High-Throughput drug screen in 47 multiple myeloma cell lines against the NCATS MIPE library collection: KMS28PE_JCRB cell viability assay (AID 1918983); also: nearly all actives have a fitted effect of over 35% in size
Method in brief: as §1

[11] = Quantitative High-Throughput drug screen in 47 multiple myeloma cell lines against the NCATS MIPE library collection: U266_ATCC cell viability assay (AID 1919864); also: nearly all actives have a fitted effect of over 35% in size
Method in brief: as §1

[12] = Quantitative High-Throughput drug screen in 47 multiple myeloma cell lines against the NCATS MIPE library collection: PCM6_Riken cell viability assay (AID 1919870); also: nearly all actives have a fitted effect of over 30% in size
Method in brief: as §1

[13] = Quantitative High-Throughput drug screen in 47 multiple myeloma cell lines against the NCATS MIPE library collection: RPMI8226_ATCC cell viability assay (AID 1919871); also: nearly all actives have a fitted effect of over 30% in size
Method in brief: as §1

[14] = Quantitative High-Throughput drug screen in 47 multiple myeloma cell lines against the NCATS MIPE library collection: OCIMY7_PLB cell viability assay (AID 1918987); also: nearly all actives have a fitted effect of over 65% in size
Method in brief: as §1

[15] = Quantitative High-Throughput drug screen in 47 multiple myeloma cell lines against the NCATS MIPE library collection: L363_DSMZ cell viability assay (AID 1918984); also: nearly all actives have a fitted effect of over 40% in size
Method in brief: as §1

[16] = Quantitative High-Throughput drug screen in 47 multiple myeloma cell lines against the NCATS MIPE library collection: OPM1_PLB cell viability assay (AID 1918989); also: nearly all actives have a fitted effect of over 40% in size
Method in brief: as §1

[17] = Quantitative High-Throughput drug screen in 47 multiple myeloma cell lines against the NCATS MIPE library collection: XG6_PLB cell viability assay (AID 1919865); also: nearly all actives have a fitted effect of over 40% in size
Method in brief: as §1

[18] = Quantitative High-Throughput drug screen in 47 multiple myeloma cell lines against the NCATS MIPE library collection: VP6_DJ cell viability assay (AID 1919867); also: nearly all actives have a fitted effect of over 40% in size
Method in brief: as §1
Potency is read from the fitted curve at half-maximal effect.

For `CCCOc1ccc2nc(NC(=O)OC)[nH]c2c1`, the Potency [1] was 0.0083 µM (active), the Potency [2] was 0.0059 µM (active) and the Potency [3] was 0.0026 µM (active). For the same compound, the Potency [4] was 0.0093 µM (active), the Potency [5] was “inactive” and the Potency [6] was 0.0209 µM (active). For the same compound, the Potency [7] was 0.0469 µM (active) and the Potency [8] was 0.0105 µM (active).

For `Cc1cc2c(s1)Nc1ccccc1N=C2N1CCN(C)CC1`, the Potency [1] was “inactive”, the Potency [9] was “inactive” and the Potency [10] was “inactive”. For the same compound, the viability [4] was 120%, the Potency [11] was “inactive” and the Potency [5] was “inactive”. For the same compound, the Potency [6] was “inactive”, the Potency [7] was “inactive” and the Potency [12] was “inactive”. The Potency [13] was “inactive” and the Potency [8] was “inactive”.

With `CC(C)c1ccc2oc3nc(N)c(C(=O)O)cc3c(=O)c2c1` the Potency [1] was “inactive”, the Potency [14] was 18.7 µM (active) and the Potency [5] was “inactive”. For the same compound, the Potency [7] was “inactive”, the Potency [12] was “inactive” and the Potency [13] was “inactive”.

For `CCCCCCCCOc1ccccc1C(=O)Nc1ccc(C(=O)OCC[N+](C)(CC)CC)cc1`, the Potency [15] was 4.69 µM (active), the Potency [2] was 23.5 µM (active) and the Potency [3] was 20.9 µM (active). The Potency [4] was 26.4 µM (active), the Potency [11] was 20.9 µM (active) and the Potency [5] was 16.6 µM (active). The Potency [6] was 16.6 µM (active), the Potency [7] was 16.6 µM (active) and the Potency [12] was 16.6 µM (active).

In the case of `CCCS(=O)c1ccc2nc(NC(=O)OC)[nH]c2c1` (configuration not stated), the Potency [9] is reported as 16.6 µM (active), the Potency [3] is reported as 16.6 µM (active) and the Potency [4] is reported as 10.5 µM (active). The Potency [8] was 23.5 µM (active).

In the case of `Nc1cccc2c1CN(C1CCC(=O)NC1=O)C2=O` (configuration not stated), the Potency [10] is reported as 0.171 µM (active), the Potency [14] is reported as 0.0382 µM (active) and the Potency [3] is reported as “inactive”. For the same compound, the Potency [16] was “inactive”, the viability [4] was 122% and the Potency [11] was “inactive”. For the same compound, the Potency [17] was “inactive”, the Potency [5] was 3.03 µM (active) and the Potency [18] was 4.81 µM (active). For the same compound, the Potency [12] was “inactive” and the Potency [8] was “inactive”.

With `Cc1c(C(=O)NN2CCCCC2)nn(-c2ccc(Cl)cc2Cl)c1-c1ccc(Cl)cc1` the Potency [2] was “inactive”, the Potency [14] was 16.6 µM (active) and the Potency [17] was 26.4 µM (active). The Potency [5] was 26.4 µM (active), the Potency [6] was 20.9 µM (active) and the Potency [12] was 26.4 µM (active).

In the case of `COc1cc(C(C)=O)ccc1OCCCN1CCC(c2noc3cc(F)ccc23)CC1`, the Potency [1] is reported as 16.6 µM (active), the Potency [10] is reported as “inactive” and the Potency [3] is reported as 6.62 µM (active). The viability [4] was 110%, the Potency [18] was 16.6 µM (active) and the Potency [12] was 18.7 µM (active). For the same compound, the Potency [13] was 13.2 µM (active) and the Potency [8] was “inactive”.

For `COCCCOc1ccnc(CS(=O)c2nc3ccccc3[nH]2)c1C` (configuration not stated), the Potency [1] was “inactive”, the Potency [10] was “inactive” and the Potency [15] was “inactive”. The Potency [16] was “inactive”, the Potency [11] was “inactive” and the Potency [17] was 10.5 µM (active). The Potency [5] was “inactive”, the Potency [18] was 4.69 µM (active) and the Potency [7] was “inactive”. The Potency [12] was “inactive”, the Potency [13] was “inactive” and the Potency [8] was “inactive”.

In the case of `CCOc1cc(CC(=O)N[C@@H](CC(C)C)c2ccccc2N2CCCCC2)ccc1C(=O)O`, the Potency [9] is reported as “inactive”, the Potency [10] is reported as “inactive” and the Potency [2] is reported as “inactive”. The viability [4] was 138%, the Potency [17] was “inactive” and the Potency [5] was “inactive”. For the same compound, the Potency [18] was “inactive”, the Potency [13] was “inactive” and the Potency [8] was “inactive”.

For `Clc1ccc(C(Cn2ccnc2)OCc2c(Cl)cccc2Cl)c(Cl)c1` (configuration not stated), the Potency [15] was 18.7 µM (active), the Potency [14] was 29.6 µM (active) and the Potency [4] was 26.4 µM (active). For the same compound, the Potency [5] was 20.9 µM (active), the Potency [18] was 16.6 µM (active) and the Potency [12] was 14.8 µM (active).

In the case of `C[C@]12CCC(=O)C=C1CC[C@@H]1[C@H]2[C@@H](O)C[C@@]2(C)[C@H]1CC[C@]2(O)C(=O)CO`, the Potency [9] is reported as “inactive”, the Potency [10] is reported as “inactive” and the Potency [15] is reported as “inactive”. The Potency [3] was “inactive”, the Potency [16] was “inactive” and the viability [4] was 138%. The Potency [17] was 18.7 µM (active), the Potency [18] was 14.8 µM (active) and the Potency [7] was “inactive”. For the same compound, the Potency [13] was 0.418 µM (active) and the Potency [8] was “inactive”.

For `Cc1nc(Nc2ncc(C(=O)Nc3c(C)cccc3Cl)s2)cc(N2CCN(CCO)CC2)n1`, the Potency [15] was 1.32 µM (active), the Potency [3] was 0.743 µM (active) and the Potency [16] was 0.833 µM (active). The Potency [11] was 16.6 µM (active), the Potency [17] was 0.0332 µM (active) and the Potency [5] was 16.6 µM (active). The Potency [18] was 0.0662 µM (active), the Potency [7] was 3.32 µM (active) and the Potency [12] was 5.26 µM (active).

In the case of `CC[C@]1(O)C[C@H]2CN(CCc3c([nH]c4ccccc34)[C@@](C(=O)OC)(c3cc4c(cc3OC)N(C=O)[C@H]3[C@@](O)(C(=O)OC)[C@H](OC(C)=O)[C@]5(CC)C=CCN6CC[C@]43[C@@H]65)C2)C1`, the Potency [10] is reported as 0.0047 µM (active), the Potency [15] is reported as 0.132 µM (active) and the Potency [2] is reported as 0.0019 µM (active). The Potency [14] was 0.0235 µM (active), the Potency [16] was 0.0053 µM (active) and the Potency [4] was 0.0053 µM (active). For the same compound, the Potency [17] was “inactive”, the Potency [6] was 0.0093 µM (active) and the Potency [13] was 0.0093 µM (active). For the same compound, the Potency [8] was 0.003 µM (active).

With `O=C(CS(=O)Cc1ccco1)NCC=CCOc1cc(CN2CCCCC2)ccn1` (configuration not stated) the Potency [1] was “inactive”, the Potency [9] was “inactive” and the Potency [10] was “inactive”. For the same compound, the Potency [15] was “inactive”, the Potency [2] was “inactive” and the viability [4] was 134%. For the same compound, the Potency [11] was “inactive”, the Potency [17] was 14.8 µM (active) and the Potency [18] was 16.6 µM (active). For the same compound, the Potency [7] was “inactive” and the Potency [8] was “inactive”.

With `c1ccc2[nH]c(-c3cscn3)nc2c1` the Potency [1] was “inactive”, the Potency [9] was “inactive” and the Potency [14] was “inactive”. The Potency [3] was “inactive”, the Potency [16] was “inactive” and the viability [4] was 120%. The Potency [17] was “inactive”, the Potency [5] was “inactive” and the Potency [18] was “inactive”. The Potency [7] was “inactive”, the Potency [12] was “inactive” and the Potency [13] was “inactive”. For the same compound, the Potency [8] was “inactive”.

With `CC(C)c1nc(CN(C)C(=O)N[C@H](C(=O)N[C@@H](Cc2ccccc2)C[C@H](O)[C@H](Cc2ccccc2)NC(=O)OCc2cncs2)C(C)C)cs1` the Potency [9] was 16.6 µM (active), the Potency [15] was “inactive” and the Potency [2] was 16.6 µM (active). For the same compound, the Potency [14] was 20.9 µM (active), the Potency [16] was “inactive” and the Potency [17] was “inactive”. For the same compound, the Potency [5] was “inactive”, the Potency [12] was “inactive” and the Potency [8] was 20.9 µM (active).

With `O=C1c2c(O)cc(O)cc2OC(c2ccc(O)c(O)c2)C1O` (configuration not stated) the Potency [9] was “inactive”, the Potency [14] was 14.8 µM (active) and the Potency [3] was “inactive”. For the same compound, the Potency [16] was “inactive”, the Potency [11] was “inactive” and the Potency [5] was “inactive”. For the same compound, the Potency [18] was “inactive”, the Potency [12] was “inactive” and the Potency [13] was “inactive”.
